Measured values reported in the supplement of paper PMC8728848.
Many of the other results were omitted from the sample, so the strongest signals are more common in it than they were.

Tests used:
Assay in all cases: glycan array binding signal (z-score within array); higher = stronger binding
Conditions in all cases: glycan notation: IUPAC condensed, linker removed; mutation: R186S
[1] = molecular target: Fuc(a1-2)Gal(b1-3)GalNAc(b1-4)[Neu5Ac(a2-3)]Gal(b1-4)Glc
Procedure, shortened: (§1)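 The binding signal is a Z-score computed within each array. Data were drawn from 3228 arrays in the Consortium for Functional Glycomics database, restricted to those with a known protein sequence. Scores were averaged over arrays of the same protein sequence at different concentrations or buffers, and over linkers, and negative values can be taken as non-binding.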

[2] = molecular target: Fuc(a1-2)Gal(b1-4)[Fuc(a1-3)]GlcNAc(b1-2)Man(a1-3)[Fuc(a1-2)Gal(b1-4)[Fuc(a1-3)]GlcNAc(b1-2)Man(a1-6)]Man(b1-4)GlcNAc(b1-4)GlcNAc
Procedure, shortened: as §1

[3] = molecular target: Fuc(a1-2)Gal(b1-4)[Fuc(a1-3)]GlcNAc(b1-3)Gal(b1-4)[Fuc(a1-3)]GlcNAc(b1-3)Gal(b1-4)[Fuc(a1-3)]GlcNAc
Procedure, shortened: as §1

[4] = molecular target: Fuc(a1-2)[Gal(a1-3)]Gal(b1-3)GlcNAc(b1-2)Man(a1-3)[Fuc(a1-2)[Gal(a1-3)]Gal(b1-3)GlcNAc(b1-2)Man(a1-6)]Man(b1-4)GlcNAc(b1-4)GlcNAc
Procedure, shortened: as §1

[5] = molecular target: Fuc(a1-2)[Gal(a1-3)]Gal(b1-4)GlcNAc(b1-2)Man(a1-3)[Fuc(a1-2)[Gal(a1-3)]Gal(b1-4)GlcNAc(b1-2)Man(a1-6)]Man(b1-4)GlcNAc(b1-4)GlcNAc
Procedure, shortened: as §1

[6] = molecular target: Fuc(a1-2)[GalNAc(a1-3)]Gal(b1-3)GlcNAc(b1-2)Man(a1-3)[Fuc(a1-2)[GalNAc(a1-3)]Gal(b1-3)GlcNAc(b1-2)Man(a1-6)]Man(b1-4)GlcNAc(b1-4)GlcNAc
Procedure, shortened: as §1

[7] = molecular target: Fuc(a1-3)[Gal(b1-4)]GlcNAc(b1-2)Man(a1-3)[Fuc(a1-3)[Gal(b1-4)]GlcNAc(b1-2)Man(a1-6)]Man(b1-4)GlcNAc(b1-4)GlcNAc
Procedure, shortened: as §1

Fuc(b1-3)GlcNAc = molecular target: Fuc(b1-3)GlcNAc
Procedure, shortened: as §1

[8] = molecular target: Gal(a1-3)Gal(b1-4)[Fuc(a1-3)]GlcNAc(b1-2)Man(a1-3)[Gal(a1-3)Gal(b1-4)[Fuc(a1-3)]GlcNAc(b1-2)Man(a1-6)]Man(b1-4)GlcNAc(b1-4)GlcNAc
Procedure, shortened: as §1

[9] = molecular target: Gal(b1-3)GlcNAc(b1-3)GalNAc
Procedure, shortened: as §1

[10] = molecular target: Gal(b1-3)[Fuc(a1-4)]GlcNAc(b1-2)Man(a1-3)[Gal(b1-3)[Fuc(a1-4)]GlcNAc(b1-2)Man(a1-6)]Man(b1-4)GlcNAc(b1-4)GlcNAc
Procedure, shortened: as §1

[11] = molecular target: Gal(b1-3)[Neu5Ac(a2-6)]GalNAc
Procedure, shortened: as §1

[12] = molecular target: Gal(b1-4)GlcNAc(b1-2)Man(a1-3)[Gal(b1-4)GlcNAc(b1-2)Man(a1-6)]Man(b1-4)GlcNAc(b1-4)[Fuc(a1-6)]GlcNAc
Procedure, shortened: as §1

[13] = molecular target: Gal(b1-4)GlcNAc(b1-2)Man(a1-6)[Man(a1-3)]Man(b1-4)GlcNAc(b1-4)GlcNAc
Procedure, shortened: as §1

[14] = molecular target: Gal(b1-4)GlcNAc(b1-2)[Gal(b1-4)GlcNAc(b1-4)]Man(a1-3)[Gal(b1-4)GlcNAc(b1-2)Man(a1-6)]Man(b1-4)GlcNAc(b1-4)GlcNAc
Procedure, shortened: as §1

[15] = molecular target: Gal(b1-4)GlcNAc(b1-3)Gal(b1-3)GlcNAc
Procedure, shortened: as §1

[16] = molecular target: GalNAc(b1-4)GlcNAc(b1-2)Man(a1-3)[GalNAc(b1-4)GlcNAc(b1-2)Man(a1-6)]Man(b1-4)GlcNAc(b1-4)GlcNAc
Procedure, shortened: as §1

Glc(a1-6)Glc(a1-6)Glc = molecular target: Glc(a1-6)Glc(a1-6)Glc
Procedure, shortened: as §1

GlcA(b1-6)Gal = molecular target: GlcA(b1-6)Gal
Procedure, shortened: as §1

[17] = molecular target: GlcNAc(a1-4)Gal(b1-4)GlcNAc(b1-3)Gal(b1-4)Glc
Procedure, shortened: as §1

[18] = molecular target: GlcNAc(b1-2)Man(a1-3)[GlcNAc(b1-2)Man(a1-6)]Man(b1-4)GlcNAc(b1-4)[Fuc(a1-6)]GlcNAc
Procedure, shortened: as §1

GlcNAc(b1-3)Gal = molecular target: GlcNAc(b1-3)Gal
Procedure, shortened: as §1

GlcNAc(b1-3)Gal(b1-4)Glc = molecular target: GlcNAc(b1-3)Gal(b1-4)Glc
Procedure, shortened: as §1

[19] = molecular target: GlcNAc(b1-6)Gal(b1-4)GlcNAc
Procedure, shortened: as §1

GlcNAc(b1-6)GalNAc = molecular target: GlcNAc(b1-6)GalNAc
Procedure, shortened: as §1

Kdn(a2-3)Gal(b1-4)Glc = molecular target: Kdn(a2-3)Gal(b1-4)Glc
Procedure, shortened: as §1

Kdn(a2-6)Gal(b1-4)GlcNAc = molecular target: Kdn(a2-6)Gal(b1-4)GlcNAc
Procedure, shortened: as §1

[20] = molecular target: Man(a1-2)Man(a1-2)Man(a1-3)Man
Procedure, shortened: as §1

Man(a1-2)Man(a1-3)Man = molecular target: Man(a1-2)Man(a1-3)Man
Procedure, shortened: as §1

[21] = molecular target: Neu5Ac(a2-3)Gal(b1-3)GalNAc(b1-3)Gal(a1-4)Gal(b1-4)Glc
Procedure, shortened: as §1

[22] = molecular target: Neu5Ac(a2-3)Gal(b1-3)[Neu5Ac(a2-3)Gal(b1-4)]GlcNAc
Procedure, shortened: as §1

[23] = molecular target: Neu5Ac(a2-3)Gal(b1-4)[Fuc(a1-3)]GlcNAc(b1-3)GalNAc
Procedure, shortened: as §1

[24] = molecular target: Neu5Ac(a2-3)GalNAc(b1-4)GlcNAc
Procedure, shortened: as §1

[25] = molecular target: Neu5Ac(a2-6)Gal(b1-4)GlcNAc(b1-2)Man(a1-3)[Gal(b1-4)GlcNAc(b1-2)Man(a1-6)]Man(b1-4)GlcNAc(b1-4)GlcNAc
Procedure, shortened: as §1

[26] = molecular target: Neu5Ac(a2-6)Gal(b1-4)GlcNAc(b1-2)Man(a1-3)[Neu5Ac(a2-6)Gal(b1-4)GlcNAc(b1-2)Man(a1-6)]Man(b1-4)GlcNAc(b1-4)GlcNAc
Procedure, shortened: as §1

[27] = molecular target: Neu5Ac(a2-6)Gal(b1-4)GlcNAc(b1-3)Gal(b1-3)GlcNAc
Procedure, shortened: as §1

[28] = molecular target: Neu5Ac(b2-6)Gal(b1-4)GlcNAc
Procedure, shortened: as §1

Neu5Ac(b2-6)GalNAc = molecular target: Neu5Ac(b2-6)GalNAc
Procedure, shortened: as §1

[29] = molecular target: Neu5Ac9Ac(a2-3)Gal(b1-3)GlcNAc
Procedure, shortened: as §1

B1: Gal 3 (Homo sapiens), P17931 (protein)
chain: MADNFSLHDALSGSGNPNPQGWPGAWGNQPAGAGGYPGASYPGAYPGQAPPGAYPGQAPPGAYHGAPGAYPGAPAPGVYPGPPSGPGAYPSSGQPSAPGAYPATGPYGAPAGPLIVPYNLPLPGGVVPRMLITILGTVKPNANILDFQRGNDVAFHFNPRFNENNRRVIVCNTKLDNNWGREESQSVFPFESGKPFKIQVLVEPDHFKVAVNDAHLLQYNHRVKKLNEISKLGISGDIDLTSASYTMI
glycan array binding signal (z-score) [1]: -0.057
glycan array binding signal (z-score) [2]: 0.064
glycan array binding signal (z-score) [3]: -0.032
glycan array binding signal (z-score) [4]: 19.8
glycan array binding signal (z-score) [5]: 0.619
glycan array binding signal (z-score) [6]: 0.242
glycan array binding signal (z-score) [7]: 0.045
glycan array binding signal (z-score) (Fuc(b1-3)GlcNAc): -0.041
glycan array binding signal (z-score) [8]: -0.061
glycan array binding signal (z-score) [9]: -0.079
glycan array binding signal (z-score) [10]: 0.028
glycan array binding signal (z-score) [11]: -0.068
glycan array binding signal (z-score) [12]: -0.086
glycan array binding signal (z-score) [13]: -0.047
glycan array binding signal (z-score) [14]: -0.042
glycan array binding signal (z-score) [15]: -0.007
glycan array binding signal (z-score) [16]: -0.023
glycan array binding signal (z-score) (Glc(a1-6)Glc(a1-6)Glc): -0.051
glycan array binding signal (z-score) (GlcA(b1-6)Gal): -0.057
glycan array binding signal (z-score) [17]: -0.057
glycan array binding signal (z-score) [18]: -0.012
glycan array binding signal (z-score) (GlcNAc(b1-3)Gal): -0.059
glycan array binding signal (z-score) (GlcNAc(b1-3)Gal(b1-4)Glc): -0.053
glycan array binding signal (z-score) [19]: -0.076
glycan array binding signal (z-score) (GlcNAc(b1-6)GalNAc): -0.058
glycan array binding signal (z-score) (Kdn(a2-3)Gal(b1-4)Glc): -0.004
glycan array binding signal (z-score) (Kdn(a2-6)Gal(b1-4)GlcNAc): -0.071
glycan array binding signal (z-score) [20]: -0.067
glycan array binding signal (z-score) (Man(a1-2)Man(a1-3)Man): -0.024
glycan array binding signal (z-score) [21]: 0.003
glycan array binding signal (z-score) [22]: -0.076
glycan array binding signal (z-score) [23]: 0.182
glycan array binding signal (z-score) [24]: -0.062
glycan array binding signal (z-score) [25]: 0.028
glycan array binding signal (z-score) [26]: -0.05
glycan array binding signal (z-score) [27]: -0.061
glycan array binding signal (z-score) [28]: -0.083
glycan array binding signal (z-score) (Neu5Ac(b2-6)GalNAc): -0.023
glycan array binding signal (z-score) [29]: -0.069
